These results are taken from ChEMBL document CHEMBL3988442, “University of Dundee, Small-Polar-MMV Screening Library” (2021).

The structures appear in SMILES notation. For part of these data: Entries with a potency or affinity are not part of this list.

What all share (design): scale not given: direction of the effect not stated beside the values
Assay [1] addresses Protein translocase subunit SecA (Escherichia coli (strain K12)) (UniProt P10408). Put plainly: Assay to Identify E. coli SecA ATPase Inhibitors. The assay is classed as functional. The following applies: 30 µM.
In assay [2] the target is T1, Ubiquitin-activating enzyme e1, putative (Leishmania donovani (strain BPK282A1)) (UniProt E9BSI1).
T1 sequence (whole entry): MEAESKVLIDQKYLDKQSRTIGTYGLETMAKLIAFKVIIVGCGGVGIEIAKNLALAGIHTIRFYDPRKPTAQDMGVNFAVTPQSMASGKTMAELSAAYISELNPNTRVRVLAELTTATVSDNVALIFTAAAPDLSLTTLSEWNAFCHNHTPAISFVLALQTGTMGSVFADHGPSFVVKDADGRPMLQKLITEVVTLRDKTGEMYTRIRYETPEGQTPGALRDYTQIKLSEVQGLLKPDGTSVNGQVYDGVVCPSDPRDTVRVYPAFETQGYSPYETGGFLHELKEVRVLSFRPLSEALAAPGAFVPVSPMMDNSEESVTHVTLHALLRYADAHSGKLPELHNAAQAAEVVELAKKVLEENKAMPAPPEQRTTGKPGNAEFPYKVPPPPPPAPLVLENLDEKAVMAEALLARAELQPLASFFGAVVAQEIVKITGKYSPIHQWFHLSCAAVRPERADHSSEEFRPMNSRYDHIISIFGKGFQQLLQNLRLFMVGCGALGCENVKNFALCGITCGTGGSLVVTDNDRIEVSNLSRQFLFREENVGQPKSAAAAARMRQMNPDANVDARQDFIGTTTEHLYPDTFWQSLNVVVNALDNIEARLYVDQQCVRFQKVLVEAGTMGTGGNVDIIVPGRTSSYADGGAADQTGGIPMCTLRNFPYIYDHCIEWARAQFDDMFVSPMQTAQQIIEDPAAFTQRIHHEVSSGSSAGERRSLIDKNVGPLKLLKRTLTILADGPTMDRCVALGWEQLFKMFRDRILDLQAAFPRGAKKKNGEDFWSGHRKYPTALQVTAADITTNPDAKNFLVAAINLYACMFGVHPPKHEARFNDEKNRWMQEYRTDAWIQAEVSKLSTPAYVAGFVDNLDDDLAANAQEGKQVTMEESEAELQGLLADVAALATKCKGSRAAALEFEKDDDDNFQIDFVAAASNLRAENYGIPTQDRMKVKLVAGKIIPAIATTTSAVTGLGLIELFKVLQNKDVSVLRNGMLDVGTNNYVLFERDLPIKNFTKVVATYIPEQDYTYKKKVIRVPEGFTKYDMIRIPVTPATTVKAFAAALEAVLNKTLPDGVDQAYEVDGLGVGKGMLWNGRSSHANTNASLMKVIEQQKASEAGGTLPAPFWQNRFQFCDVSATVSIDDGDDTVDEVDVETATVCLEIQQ
Put plainly: Leishmania donovani Ubiquitin Activating Enzyme (LdE1). The assay is classed as functional. The following applies: 30 µM.

Assay [3] concerns the target AMP-activated protein kinase, AMPK (Homo sapiens) (UniProt P54646+O43741+P54619+Q9UGJ0+Q9Y478+Q13131+Q9UGI9). Put plainly: AMP-dependent Kinase enzyme assay. An in vitro enzyme assay that detects ADP turnover that is directly proportional to AMPK activity. This uses naive AMPK that is activated during the assay with MK-8722. The assay is classed as functional. As to conditions: 30 µM.

Assay [4] addresses Sialic acid-binding Ig-like lectin 9 (Homo sapiens) (UniProt Q9Y336). Description: Hs-Siglec9 ALPHAscreen SOP 20170721. As to conditions: 10 µM. On the technique in general: Alpha assays give light when donor and acceptor beads are brought close together.
The test system of assay [5] is Trypanosoma cruzi. Description: Trypanosoma cruzi phosphomannomutase and mannose-1-phosphate guanylyltransferase assay. The assay is classed as functional. As to conditions: 10 µM.
For assay [6], the target named is T2, Arginase-2, mitochondrial (Homo sapiens) (UniProt P78540).
T2 sequence (whole entry): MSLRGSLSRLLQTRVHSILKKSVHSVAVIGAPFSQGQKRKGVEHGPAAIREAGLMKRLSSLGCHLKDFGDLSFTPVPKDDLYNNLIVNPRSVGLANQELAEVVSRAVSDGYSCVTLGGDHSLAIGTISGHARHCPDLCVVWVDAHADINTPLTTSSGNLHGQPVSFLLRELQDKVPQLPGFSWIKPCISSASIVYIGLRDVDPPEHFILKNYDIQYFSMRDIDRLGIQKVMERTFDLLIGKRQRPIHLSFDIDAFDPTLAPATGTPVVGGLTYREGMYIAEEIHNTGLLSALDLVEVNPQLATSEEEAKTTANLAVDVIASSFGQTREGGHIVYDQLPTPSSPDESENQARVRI
Put plainly: in vitro enzyme assay to detect the production of urea directly proportional to the activity of Arginase II. Further: in the data most compounds retested in dose-response had high values. The assay is classed as functional. The following applies: 33.3 µM.

Assay [7] has as its target T3, Proteasome subunit beta (Trypanosoma cruzi) (UniProt O96673).
T3 sequence (whole entry): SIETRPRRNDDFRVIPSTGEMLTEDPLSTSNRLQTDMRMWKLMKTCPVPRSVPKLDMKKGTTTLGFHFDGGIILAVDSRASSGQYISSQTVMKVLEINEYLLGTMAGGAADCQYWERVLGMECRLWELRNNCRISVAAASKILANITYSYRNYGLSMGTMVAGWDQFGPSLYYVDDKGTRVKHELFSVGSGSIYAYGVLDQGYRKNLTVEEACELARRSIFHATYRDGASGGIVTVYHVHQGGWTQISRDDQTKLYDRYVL
Put plainly: Trypanosoma cruzi proteasome chymotrypsin-like activity (TcProtChymo) assay. Further: in the data most compounds retested in dose-response had high values. The assay is classed as functional. The following applies: 9.37 µM.

The species entered for assay [8] is Homo sapiens. Put plainly: To identify inhibition of the IFN signalling (Jak-Stat) pathway via expression of an eGFP reporter gene under the control of an IFN-stimulated response element (ISRE) containing MxA promoter. The following applies: 30 µM. In kind it is functional. (Reporter assays use an easily measured gene product as a stand-in for the process of interest.)

Assay [9] deals with T4, Tyrosyl-tRNA synthetase, putative (Trypanosoma cruzi (strain CL Brener)) (UniProt Q4DSP6).
T4 sequence (whole entry): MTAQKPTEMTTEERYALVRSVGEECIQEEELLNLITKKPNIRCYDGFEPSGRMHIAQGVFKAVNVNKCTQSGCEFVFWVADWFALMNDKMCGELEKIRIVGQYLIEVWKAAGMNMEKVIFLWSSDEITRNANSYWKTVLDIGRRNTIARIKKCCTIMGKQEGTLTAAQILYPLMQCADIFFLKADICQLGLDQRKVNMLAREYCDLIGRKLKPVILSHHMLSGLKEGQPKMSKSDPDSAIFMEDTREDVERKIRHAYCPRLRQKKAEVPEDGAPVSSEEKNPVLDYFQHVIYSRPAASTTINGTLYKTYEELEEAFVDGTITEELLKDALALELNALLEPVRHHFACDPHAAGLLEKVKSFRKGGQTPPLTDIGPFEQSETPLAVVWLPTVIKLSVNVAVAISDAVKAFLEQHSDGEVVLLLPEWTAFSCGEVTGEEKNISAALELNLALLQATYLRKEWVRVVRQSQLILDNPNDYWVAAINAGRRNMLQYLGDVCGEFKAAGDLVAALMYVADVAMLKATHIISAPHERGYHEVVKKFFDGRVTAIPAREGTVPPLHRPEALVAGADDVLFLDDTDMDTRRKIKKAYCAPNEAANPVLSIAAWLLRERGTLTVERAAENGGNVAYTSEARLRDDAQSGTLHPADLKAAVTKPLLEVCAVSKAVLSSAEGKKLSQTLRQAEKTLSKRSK
Put plainly: Trypanosoma cruzi tyrosyl tRNA synthetase (TcYRS) _High Tyrosine SOP. Further: in the data most compounds retested in dose-response had high values. The following applies: 30 µM. In kind it is functional.

The target in assay [10] is T4, Tyrosyl-tRNA synthetase, putative (Trypanosoma cruzi (strain CL Brener)). Description: Trypanosoma cruzi tyrosyl tRNA synthetase (TcYRS) SOP. The assay is classed as functional. As to conditions: 30 µM.
Assay [11] has as its target Chromo domain-containing protein 1 (Saccharomyces cerevisiae (strain ATCC 204508 / S288c) (Baker's yeast)) (UniProt P32657). Put plainly: ScCHD-1 Enzyme Inhibition Assay. Further: in the data most compounds retested in dose-response had high values. The assay is classed as functional. The following applies: 30 µM.

Chain of Chromo domain-containing protein 1 (Saccharomyces cerevisiae (strain ATCC 204508 / S288c) (Baker's yeast)) (P32657 whole entry, the tested form may be a part): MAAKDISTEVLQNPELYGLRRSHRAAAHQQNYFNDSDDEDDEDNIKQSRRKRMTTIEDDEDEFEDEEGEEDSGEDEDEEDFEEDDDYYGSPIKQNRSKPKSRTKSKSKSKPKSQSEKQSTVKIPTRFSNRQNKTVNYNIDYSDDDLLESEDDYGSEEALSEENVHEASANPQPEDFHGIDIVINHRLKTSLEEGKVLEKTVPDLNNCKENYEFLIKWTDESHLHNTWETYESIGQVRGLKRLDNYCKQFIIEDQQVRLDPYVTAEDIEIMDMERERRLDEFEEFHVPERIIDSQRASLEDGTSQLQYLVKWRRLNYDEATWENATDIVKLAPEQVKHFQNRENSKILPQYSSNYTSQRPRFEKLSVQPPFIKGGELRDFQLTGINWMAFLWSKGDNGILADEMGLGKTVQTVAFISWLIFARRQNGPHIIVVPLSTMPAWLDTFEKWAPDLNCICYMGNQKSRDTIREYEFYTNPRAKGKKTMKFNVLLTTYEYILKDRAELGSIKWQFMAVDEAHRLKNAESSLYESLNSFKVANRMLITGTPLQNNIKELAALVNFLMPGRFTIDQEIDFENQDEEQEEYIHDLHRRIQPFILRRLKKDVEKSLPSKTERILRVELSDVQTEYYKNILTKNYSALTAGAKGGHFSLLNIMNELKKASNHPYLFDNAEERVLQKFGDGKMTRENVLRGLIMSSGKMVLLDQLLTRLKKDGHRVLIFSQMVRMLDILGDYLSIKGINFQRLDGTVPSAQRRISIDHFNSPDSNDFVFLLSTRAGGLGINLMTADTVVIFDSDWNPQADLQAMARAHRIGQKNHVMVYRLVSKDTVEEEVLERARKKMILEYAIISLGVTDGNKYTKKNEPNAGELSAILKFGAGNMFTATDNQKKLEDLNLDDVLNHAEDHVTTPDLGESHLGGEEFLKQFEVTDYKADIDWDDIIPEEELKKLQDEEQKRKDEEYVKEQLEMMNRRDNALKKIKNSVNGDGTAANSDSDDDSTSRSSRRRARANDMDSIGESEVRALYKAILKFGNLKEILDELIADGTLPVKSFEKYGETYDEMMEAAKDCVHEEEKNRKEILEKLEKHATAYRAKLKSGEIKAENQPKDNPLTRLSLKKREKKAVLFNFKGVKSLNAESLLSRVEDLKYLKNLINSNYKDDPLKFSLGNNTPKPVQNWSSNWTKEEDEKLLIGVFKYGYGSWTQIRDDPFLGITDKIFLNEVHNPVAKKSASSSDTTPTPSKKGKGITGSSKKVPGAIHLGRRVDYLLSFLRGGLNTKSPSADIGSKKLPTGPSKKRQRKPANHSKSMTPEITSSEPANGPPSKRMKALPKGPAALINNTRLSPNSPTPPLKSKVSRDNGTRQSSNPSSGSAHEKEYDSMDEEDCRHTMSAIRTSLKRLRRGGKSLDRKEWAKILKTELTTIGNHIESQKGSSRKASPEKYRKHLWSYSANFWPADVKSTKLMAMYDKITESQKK
Chain of Protein translocase subunit SecA (Escherichia coli (strain K12)) (P10408 whole entry): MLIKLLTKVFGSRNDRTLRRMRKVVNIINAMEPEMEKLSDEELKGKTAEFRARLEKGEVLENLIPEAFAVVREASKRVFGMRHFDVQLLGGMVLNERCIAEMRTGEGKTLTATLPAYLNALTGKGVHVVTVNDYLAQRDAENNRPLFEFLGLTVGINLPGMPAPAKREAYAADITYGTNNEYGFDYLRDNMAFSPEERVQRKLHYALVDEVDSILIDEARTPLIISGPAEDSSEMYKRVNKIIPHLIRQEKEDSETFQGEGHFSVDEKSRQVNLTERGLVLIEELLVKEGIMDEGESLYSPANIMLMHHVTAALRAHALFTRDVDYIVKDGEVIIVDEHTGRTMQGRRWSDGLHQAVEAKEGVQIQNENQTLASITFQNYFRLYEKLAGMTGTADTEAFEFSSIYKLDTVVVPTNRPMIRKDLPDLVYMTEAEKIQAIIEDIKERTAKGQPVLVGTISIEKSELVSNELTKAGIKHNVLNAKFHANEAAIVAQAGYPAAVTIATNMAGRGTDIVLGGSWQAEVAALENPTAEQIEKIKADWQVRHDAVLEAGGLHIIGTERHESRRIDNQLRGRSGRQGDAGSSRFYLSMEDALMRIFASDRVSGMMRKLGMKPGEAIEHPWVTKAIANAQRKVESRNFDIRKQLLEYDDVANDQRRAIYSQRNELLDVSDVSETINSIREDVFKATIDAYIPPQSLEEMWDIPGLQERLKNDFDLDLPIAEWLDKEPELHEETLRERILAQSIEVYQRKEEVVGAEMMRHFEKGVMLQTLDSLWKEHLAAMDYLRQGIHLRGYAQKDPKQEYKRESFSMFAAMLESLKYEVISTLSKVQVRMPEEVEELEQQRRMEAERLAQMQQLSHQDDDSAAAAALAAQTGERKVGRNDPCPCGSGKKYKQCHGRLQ
Chain of Sialic acid-binding Ig-like lectin 9 (Homo sapiens) (Q9Y336 whole entry): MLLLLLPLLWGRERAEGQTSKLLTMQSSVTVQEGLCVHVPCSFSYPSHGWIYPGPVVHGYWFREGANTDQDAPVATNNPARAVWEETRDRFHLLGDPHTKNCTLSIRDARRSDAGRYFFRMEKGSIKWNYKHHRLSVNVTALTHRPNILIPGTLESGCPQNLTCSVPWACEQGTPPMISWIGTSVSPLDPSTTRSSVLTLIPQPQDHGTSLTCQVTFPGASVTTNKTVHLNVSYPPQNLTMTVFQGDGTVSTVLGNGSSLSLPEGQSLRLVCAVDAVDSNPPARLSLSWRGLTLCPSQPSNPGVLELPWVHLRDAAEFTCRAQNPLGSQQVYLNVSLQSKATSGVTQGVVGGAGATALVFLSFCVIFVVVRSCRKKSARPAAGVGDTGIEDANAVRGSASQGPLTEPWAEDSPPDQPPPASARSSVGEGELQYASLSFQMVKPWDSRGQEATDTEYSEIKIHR

Consider `CS(=O)(=O)N[C@@H]1CCO[C@]2(CCN(C(=O)c3cnccn3)C2)C1`, for which the Percent Effect was -3.71% in assay [1]; 10.8% in assay [2]; 1.74% in assay [3]; -2.86% in assay [4]; 1.07% in [5]; 0.955% in assay [6]. Further, the Percent Effect came out at 22.7% in assay [7]; 5.57% in [8]; 7.57% in [9]; 17.9% in assay [10]; 2.48% in [11].
For `Cc1ccc(N2CCC3(CC2)CC(OCC(=O)N(C)C)CO3)nn1` (centres undefined), the Percent Effect in [1] is -2.67%; in [2], 5.41%; in assay [3], 1.03%; in assay [4], -1.72%; in assay [5], -0.684%; in assay [6] it was 2.23%. Also, the Percent Effect is 14.9% in assay [7]; -14.6% in assay [8]; 2.16% in assay [9]; 12.8% in [10]; 2.16% in [11].
For `Cc1ccc(NC2CCN(C(=O)CCNS(C)(=O)=O)CC2)nn1`, the Percent Effect in assay [1] is -4.31%; in assay [2], -2.7%; in assay [3], -5.25%; in [4], 9%; in assay [5] it was -0.279%; in [6], -5.36%. For the same compound, the Percent Effect in assay [7] is -5.21%; in [8], 2.45%; in assay [9], 1.98%; in assay [10], 6.1%; in assay [11], 7.54%.
`CC(=O)N1CC[C@H]2OCC[C@@]2(C(=O)NCc2ccco2)C1`: the Percent Effect is -5.68% in assay [1]; 5.33% in assay [2]; -0.449% in [3]; 12.6% in assay [4]; -2.12% in assay [5]; -44.3% in assay [6]. Besides, the Percent Effect is 11.3% in assay [7]; -5.97% in assay [8]; 4.17% in [9]; 5% in [10]; -6.83% in [11].
With `CC1CCN(S(=O)(=O)NCc2ccccc2Cn2cncn2)CC1`, the Percent Effect was -3.83% in assay [1]; 13.9% in [2]; 6.66% in assay [3]; 0.681% in [4]; -1.54% in [5]; 3.23% in [6]. Also, the Percent Effect in assay [7] was 13.4%; in assay [8], 10.6%; in assay [9], 3.12%; in [10] it was 20.2%; in assay [11], -23.4%.
Regarding `CCc1nnc2n1CCN(Cc1ccc3c(c1)OCCO3)C2`, the Percent Effect is 0.332% in assay [1]; 18.9% in assay [2]; -5.31% in assay [3]; -8.03% in assay [4]; -3.06% in assay [5]; 1.29% in [6]. Further, the Percent Effect was 7.9% in [7]; 28.3% in [8]; 2.97% in [9]; 13.4% in [10]; -0.119% in [11].
Regarding `CCN(Cc1ccc2c(c1)OCO2)C(=O)NC(C)Cn1cccn1` (centres undefined), the Percent Effect in assay [1] is -2.99%; in [2] it was 20.8%; in [3], 2.96%; in assay [4] it was -4.68%; in assay [5] it was -5.43%; in assay [6] it was 1.42%. Moreover, the Percent Effect in assay [7] is 8.78%; in assay [8] it was 5.38%; in [9] it was 4.85%; in assay [10], 14.6%; in assay [11], -8.47%.
In the case of `Cc1cnc2c(c1NCc1ccncc1)c(=O)n(C)c(=O)n2C`, the Percent Effect in assay [1] is -2.14%; in assay [2] it was 0%; in assay [3], 5.25%; in [4] it was -12.3%; in assay [5], -5.68%; in assay [6], -11.4%. The Percent Effect in [7] is 17.6%; in assay [8] it was 29.2%; in assay [9], 4.3%; in [10] it was 10%; in [11] it was -2.51%.
With `CC(C)c1nn(C)c(Cl)c1CNCc1ccc2c(c1)OCCO2`, the Percent Effect in assay [1] is -4.72%; in [2], 10.5%; in [3] it was 2.72%; in assay [4], 8.57%; in assay [5], 3.27%; in [6], -5.04%. Further, the Percent Effect in assay [7] is 2.28%; in [8], -34.1%; in assay [9], 5.42%; in assay [10], 16.1%; in [11], 0.827%.
